# High-throughput results as filed in PubChem.
# The entries come from a sample that favours hits as a whole.
# Tg IFNy HTS: blocks Toxoplasma gondii growth in the presence of IFN-gamma; activity change, negative = inhibition, % (concentration not given with the values); Toxoplasma gondii growth in IFN-gamma-treated host cells; stronger effect = lower value; AID 1259416; 3.8% of 69,000 active; in the data active means activity change below about -70%, passing the limit was not always enough;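 further: host cells are HeLa cells infected with Toxoplasma gondii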
# Numbers without * were called inactive; i = inactive; ! = not active in a repeat.
SMILES,Tg IFNy HTS
CCOc1ccc(CCNC(=O)c2nc(N3CCC(C)CC3)c3ccccc3n2)cc1OCC,-98*
COc1ccccc1CNC(=O)c1cncc(OC(C)C)c1,-27
CC(=O)c1ccc2c(c1)N(CCCN1CCC(CCO)CC1)c1ccccc1S2,-34
O=C(c1cc(C2CC2)[nH]n1)N1CCCC(Cc2nc3ccccc3[nH]2)C1 (stereo not drawn),-10
O=C1c2ccccc2C(Cc2ccncc2)(Cc2ccncc2)c2ccccc21,7
CS(=O)(=O)c1ccc(-c2ccc(CN3CCCC3)cc2)cc1,-4
O=C(NCC1CCCO1)c1csc(-c2ccc(N3CCCC3)nc2)n1 (stereo not drawn),-113*
CO[C@@H]1CN(C)C(=O)c2cc(NC(=O)C3CC3)ccc2OC[C@H](C)N(Cc2cc(F)ccc2F)C[C@@H]1C,-59
CSc1cccc(NC(=O)CN2C(=O)CCc3cc(S(=O)(=O)N4CCCCC4C)ccc32)c1 (stereo not drawn),-86*
COCc1ccc(-c2cc(=O)n3[nH]cc(C(=O)Nc4ccc(C)cc4)c3n2)cc1,-42
COc1cccc(S(=O)(=O)N(C)C[C@H]2OCc3ccccc3-c3c(n(C)c4ccccc34)C(=O)N([C@@H](C)CO)C[C@H]2C)c1,-72*
COc1ccc2c(c1)c(CN(C)Cc1n[nH]c3c1CCCC3)cn2C(C)C,17
C=CCN(Cc1ccccc1)C(=O)C(=O)N1CCOCC1,-3
CC(C)C[C@H](NC(=O)[C@H](CCc1ccccc1)NC(=O)CN1CCOCC1)C(=O)N[C@@H](Cc1ccccc1)C(=O)N[C@@H](CC(C)C)C(=O)[C@@]1(C)CO1,-63
COc1ccc(S(=O)(=O)Nc2ccc3c(c2)C(=O)N([C@H](C)CO)C[C@@H](C)[C@H](CN(C)Cc2ccc(C(F)(F)F)cc2)OCCCC[C@@H](C)O3)cc1,-119*
Oc1ccccc1C1OC2CCCCC2C2=CCCCC21 (stereo not drawn),-44
COc1ccc(CCNC(=O)COc2ccc(Br)c(C)c2)cc1OC,-11
CC(=O)N(CCC1(c2ccc(C)cc2)CCOC(C(C)C)C1)Cc1ccco1 (stereo not drawn),17
Cc1cc(S(=O)(=O)NCCc2csc(-c3ccc(F)cc3)n2)ccc1F,-46
CN1CCN(c2cccc(Nc3nc4c(-c5ccc(S(C)(=O)=O)cc5)cccn4n3)c2)CC1,17
CCc1ccc(S(=O)(=O)N2CCC3(CC2)NCCN=C3NCc2cc(F)cc(F)c2)cc1,-30
CCSc1ncc(-c2c(-c3ccccc3)ncn2CC2CCN(C)C2)cn1 (stereo not drawn),-6
CCN(CC)CCNC(=O)c1ccc(N)cc1,13
CC(COc1ccccc1)N(CCCl)Cc1ccccc1 (stereo not drawn),5
CN(C)CCN1CCC2O[C@H](COCC(=O)N3CCCC3)CCC21 (stereo partly drawn),3
SMILES,Tg IFNy HTS
CCCCCCCCc1ccc(-c2ccc(C(=O)O)cc2)cc1,23
CC(=O)Oc1c(C)cccc1C(=O)O,16
CC1(C)CC(c2nccn2CCCc2nn[nH]n2)CCO1 (stereo not drawn),-2
COCc1cn(CC[C@H]2CC[C@H](NC(=O)Nc3c(C)noc3C)[C@H](CO)O2)nn1,-4
CCN1c2ccc(F)cc2C(=O)NC12CCN(C(=O)c1ccccc1C)CC2,51
O=C(O)[C@H]1C[C@@H](C(=O)Nc2ccc(F)cc2)CN(Cc2cccnc2)C1,-7
O=C(COc1ccccc1)N1CCC2(CC1)Nc1ccc(Cl)cc1-n1cccc12,-84*
CC/C(=C(\c1ccccc1)c1ccc(OCCN(C)C)cc1)c1ccccc1,-66
COc1ccc(OC)c(CNC(=O)c2nc(Nc3ccc(C)cc3)c3ccccc3n2)c1,-41
C[C@H](CO)N1C[C@H](C)[C@H](CN(C)C(=O)Cc2cccnc2)Oc2cc(C#Cc3ccccc3F)ccc2S1(=O)=O,-89*
O=C(Nc1cccc(F)c1)N1CCCCN2[C@H](CO)[C@@H](c3ccc(C#Cc4cccnc4)cc3)[C@@H]2C1,-38
COc1ccc(S(=O)(=O)Nc2ccc3c(c2)C(=O)N([C@@H](C)CO)C[C@@H](C)[C@@H](CN(C)Cc2ccc(C(F)(F)F)cc2)OCCCC[C@H](C)O3)cc1,-120*
COc1cc2c(c(OC)c1OC)-c1ccc(OC)c(=O)cc1[C@@H](NC(C)=O)CC2,-72*!
CCOc1ccc(CC(=O)N2CCC3(CC2)Nc2cc(C)ccc2-n2cccc23)cc1OCC,10
Cc1cc(CN2CCCC2)cc(Oc2ccc(C(N)=O)cn2)c1,1
O=C(c1ccccn1)N1CC[C@H]2[C@H](CO)Nc3ccc(C#Cc4cccnc4)cc3[C@H]21,6
Cc1cc(=O)c2cc(Cl)ccc2s1,59
COc1ccc(NC(=O)Nc2ccc(OC)c(OC3CCCC3)c2)cc1OC1CCCC1,139
Cc1ccc2c(c1)C(=O)CC1(CCN(C(=O)C3CCCC3)CC1)O2,-4
O=c1cc(CN2CCN(c3cccc(Cl)c3)CC2)c2cc(O)c(-c3ccccc3)cc2o1,33
C[C@@H]1CN([C@H](C)CO)C(=O)c2cc(C#CC3(O)CCCC3)cnc2O[C@H]1CN(C)S(=O)(=O)c1cccc(F)c1,i
CCCc1cc(CNC(=O)C2C=CCN2S(C)(=O)=O)on1 (stereo not drawn),115
Cc1nc(-c2cccc(F)c2)sc1CCNS(=O)(=O)c1cc(F)ccc1F,24
Cc1cc(C(=O)NCC2CCCN(Cc3ccccn3)C2)n[nH]1 (stereo not drawn),0
O=C(NCCc1csc(-c2ccc(F)cc2)n1)c1ccc(F)cc1,-79*
SMILES,Tg IFNy HTS
Cc1nc(-c2cccc(F)c2)sc1CCNC(=O)c1ccc(C(F)(F)F)cc1,-90*
CC(=O)N1C2CN(Cc3ccc(C)o3)CC2C[C@@H]1C(=O)NCC1CC1 (stereo partly drawn),-22
CN(C)S(=O)(=O)N1CCC(Oc2ccc(C(=O)NCc3cccs3)cc2)CC1,-52
Cc1cc(COc2ccccc2)oc1C(=O)N1CCCn2cncc2C1,2
CCN1c2cc(C)ccc2-n2cccc2C12CCN(S(=O)(=O)c1ccc(OC)c(OC)c1)CC2,-32
Cc1nc(-c2ccc(F)cc2)sc1CCNC(=O)c1ccc(C(F)(F)F)cc1,-41
COc1ccc(-c2nc3c(s2)CN(S(=O)(=O)c2cc(F)ccc2C)CC3)cc1OC,-68
Nc1ncc(C(=O)N2CCC(N3CCCC3=O)CC2)c(-c2ccccc2)n1,91
Cc1nn2cc(CCNC(=O)C3CC(=O)N(CC(C)C)C3)nc2s1 (stereo not drawn),0
O=C(c1ccco1)N1CCc2cc3c(cc2C1C1CCOCC1)OCO3 (stereo not drawn),33
CCC(CC)C(=O)NCCn1nc(-c2ccc(F)cc2)cc1-c1cccnc1,-27
COC[C@@H]1CN(C)C[C@]12CCN(C(=O)CC1Cc3ccccc3C1)C2,4
CN(C)S(=O)(=O)CCNC(=O)C(=O)N1CCc2ccccc21,-1
COc1cc(NC(=S)NC(=O)c2cccs2)ccc1NC(=O)C(C)C,51
COc1cc(C(F)(F)F)cc(C(F)(F)F)c1C(=O)NCc1cccs1,-81*
c1c(CN2CCSCC2)nn2c1CNCCC2,6
COCCc1nnc(NC(=O)c2oc3ccc(C)cc3c2C)s1,424
CC(=O)O[C@]1(C(C)=O)CC[C@H]2[C@@H]3C=CC4=CC(=O)CC[C@]4(C)[C@H]3CC[C@@]21C,14
CCc1csc(CNC2CCC3(CCNCC3)CC2)n1,-76*
COc1ccc(-n2nc3ccc(NC(=S)NC(=O)c4cccs4)cc3n2)cc1,32
CC(=O)N1CC(=O)N(c2ccccc2)CC12CCN(S(=O)(=O)C1CC1)C2 (stereo not drawn),-37
CC(=O)OCC(=O)[C@H]1CC[C@H]2[C@@H]3CC=C4C[C@@H](O)CC[C@]4(C)[C@H]3CC[C@]12C,-35
Cc1ccc2c(c1C)-n1cccc1C1(CCN(C(=O)CC3CCCC3)CC1)N2,-88*
